# F508del corr: correctors of CFTR F508del function in bronchial epithelial cells. CFBE cells, YFP halide quenching; stimulated with forskolin plus potentiator P3; % fluorescence drop versus neutral controls. 350,000 tested, 0.36% active. activity (quench increase), % at 7.58 µM;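 active = mean added fluorescence quench of at least 8% versus neutral control, with both replicates also reaching 8%; inconclusive = only one of the mean or replicate conditions met; inactive = mean below 8% and not both replicates reaching 8%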;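 also: cells transiently co-express mutant CFTR-F508del with the halide-sensitive YFP; corrector assay measuring rescue of mutant channel to the surface after 24 h compound exposure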
# PGC1a acetyl inh: PGC1a acetylation modulation, inhibitor mode; AID 651687; 350,000 tested, 0.17% active; U2OS PGC1a acetylation, AlphaScreen anti-acetyl-lysine; with virally co-expressed GCN5 acetyltransferase; inhibition, % at 15.6 µM;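 active = every replicate shows inhibition of at least 40%; inconclusive = mean inhibition at least 40% but some replicate below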;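 also: 0% = neutral control wells and 100% = positive control wells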
# HIV Env fusion: HIV envelope-mediated fusion inhibition; AID 651610; inhibition, % at 12.3 µM; 360,000 tested, 1.1% active; HeLa-JRFL Env/CEM21 cell fusion, luciferase;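 active = mean replicate inhibition score of at least 50 and every replicate individually at or above 50; inconclusive = only one of the two criteria met; inactive = mean below 50 and not all replicates reaching 50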;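 also: 0% = plate neutral controls and 100% = maraviroc near 300 nM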
# PAX8 reporter: lowers PAX8-driven luciferase in RMG-I cells. RMG-I TPO-luciferase reporter, SteadyGlo, 24 h. inhibition, % at 12.6 µM. 360,000 tested, 1.2% active. AID 652154;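 active = mean replicate inhibition at least 60% with every replicate also reaching 60%; inconclusive = only one of the two criteria is met; inactive = mean below 60% and not all replicates reaching 60%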;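 also: luciferase light reporting Pax8 driven TPO promoter activity; plate controls were median of neutral control wells for no effect and mitoxantrone controls for full effect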
# EWS-Fli block: EWS/Fli transcriptional activity inhibition | A673 NR0B1-luciferase reporter, viability-normalised | inhibition, % at 12.6 µM | 350,000 tested, 0.67% active;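 active = mean inhibition of at least 50% after viability correction, with every replicate also passing that limit; inconclusive = mean reaches 50% but only one of two replicates passes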;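 also: firefly luciferase signal divided by Alamar Blue viability fluorescence both relative to DMSO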
# INS-1E GSIS act: primary screen for activators of insulin secretion dependent on glucose, INS-1E cells, GLuc reporter luminescence; INS-1E GLuc reporter insulin secretion, 2-3 h; activation, % at 16.6 µM; 370,000 tested, 0.61% active;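 active = lowest replicate activation of at least 40%, so every replicate reaches that level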;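 also: 0% = median of neutral control wells and 100% = median of IBMX positive control wells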
# An asterisk follows results filed as active; i = inactive; u = inconclusive; x = no result shown; [ ] = dose if it differs, or a comment. Only some compounds are listed: those with a hit (about 2.7% of all), similar ones and a draw of the others.
SMILES,F508del corr,PGC1a acetyl inh,HIV Env fusion,PAX8 reporter,EWS-Fli block,INS-1E GSIS act
C[C@@H]1CN([C@@H](C)CO)C(=O)Cc2cc(NC(=O)CCC(F)(F)F)ccc2O[C@H]1CN(C)Cc1ccc(Oc2ccccc2)cc1,-1,-6,-4[16.7 µM],90*,13,-20
O=C1CN(S(=O)(=O)Cc2ccccc2)C[C@@H]2[C@H](c3ccc(C#Cc4ccc(F)cc4)cc3)[C@H](CO)N12,0,-10,x,80*,-15,-24
Fc1ccc(C2=NN(c3ccccc3)C(c3ccco3)C2)cc1 (configuration not stated),-1,-8,14,-13,-5,22
Cc1ccc(SC2=C[C@@]3(O)CC[C@@H](O)[C@@](Sc4ccc(C)cc4)(C2=O)[C@H]3O)cc1,-1,x,-8,6,-5,-21
CCOc1ccc(CCNC(=O)COC(=O)COc2ccc(Cl)cc2)cc1OCC,3,x,-8,-18,2,45*
OCCN1CCN(CC(O)COc2ccc(C34CC5CC(CC(C5)C3)C4)cc2)CC1 (configuration not stated),-13,-20,12,19,33,90*
COc1cccc(-c2cnc3c(NC=O)cc(-c4ccc(S(C)(=O)=O)cc4)cn23)c1,2,-4,-3,39,1,8
NC(Cc1cnc[nH]1)c1csc(Nc2ccc(C(F)(F)F)cn2)n1 (configuration not stated),0,1,-13,15,11,-12
COCCNC(=O)c1cc(-c2ccc3c(c2)OCO3)on1,x,-13,-136,x,x,x
O=C(/C=C/c1cccc([N+](=O)[O-])c1)Nc1cccc(NC(=O)c2ccco2)c1,3,x,x,7,-4,-11
C[C@@H]1CN([C@H](C)CO)C(=O)c2cccc(NC(=O)Nc3ccc(F)cc3)c2O[C@H]1CN(C)C(=O)Nc1ccccc1,-1,3,-11[16.7 µM],x,4,2
COc1ccc(CNC(=O)c2c(C)oc3c2C(=O)c2ccccc2C3=O)cc1,12*,17,64*,28,32,x
COc1nc(-c2ccccc2)ccc1-c1noc(-c2cccnc2)n1,x,-17,-29,x,x,71*
CNC(=O)OCc1nc(SSC(C)(C)C)n(C)c1COC(=O)NC,-2,-43,-204,20,67*,x
Cc1ccc(-c2cnc3c(c2)C(=O)N([C@@H](C)CO)C[C@H](C)[C@@H](CN(C)C(=O)c2cccnc2)O3)cc1,1,10,-10[16.7 µM],x,-5,15
CC(=O)OCC(=O)NCCCOc1cccc(CN2CCCCC2)c1,8.3*,9,0,-9,-8,-3
C[C@H]1CN([C@@H](C)CO)C(=O)Cc2cc(N(C)C)ccc2O[C@@H]1CN(C)Cc1ccc(C(=O)Nc2ccccc2N)cc1,2,-8,-52[16.7 µM],65*,47,26
CCOC(=O)[C@@H]1[C@H]2COc3ccccc3[C@@H]2N2C(=O)N(c3cccc(Cl)c3)C(=O)[C@]12C,-2,-13,33,-5,5,-2
COc1ccc(/C=C/c2cc(C(=O)O)c3ccccc3n2)cc1,0,8,22,9,70*,-6
COc1ccc(OC)c(-c2cc(C(=O)Nc3c(C)nn(Cc4ccc(Cl)cc4)c3C)no2)c1,x,6,87*,x,x,-23
COc1ccc(C(=O)OCC(=O)c2c(N)n(C)c(=O)n(C)c2=O)c(OC)c1OC,4,7,3,-5,2,45*
CCCC(=O)N(Cc1cc(=O)[nH]c2ccccc12)c1cccc(C)c1,-2,7,16,5,15,-3
CCCC(=O)Nc1ccc2c(c1)OC[C@@H](C)N(Cc1cncnc1)C[C@H](C)[C@H](OC)CN(C)C2=O,-3,-1,x,-6,-2,-3
O=C1CCN(c2ncccc2[N+](=O)[O-])CC1,-4,x,-6,-5,-4,16
C[C@@H]1CN([C@@H](C)CO)C(=O)c2cccc(NC(=O)Nc3ccc(C(F)(F)F)cc3)c2O[C@H]1CN(C)Cc1ccc(C(F)(F)F)cc1,1,10,76*[16.7 µM],-27,-4,-3
SMILES,F508del corr,PGC1a acetyl inh,HIV Env fusion,PAX8 reporter,EWS-Fli block,INS-1E GSIS act
C=CCSc1nc2ccccc2n1C(=O)/C=C/c1cc(OC)c(OC)c(OC)c1,-6,i,x,x,67*,-8
COc1ccc(/C(C)=N/NC(=O)Cn2nc([N+](=O)[O-])cc2C)cc1,0,x,-20,-20,1,51*
COc1ccc(NC(=O)N(C)C[C@H]2Oc3ccc(NC(=O)Nc4ccc(F)cc4)cc3CC(=O)N([C@H](C)CO)C[C@@H]2C)cc1,-1,-12,7[16.7 µM],x,-1,-5
NC(N)=N/N=C/c1ccc(OCc2ccccc2)c(OCc2ccccc2)c1,-1,x,-11,-3,29,439*
C[C@@H]1CCCCO[C@@H](CN(C)Cc2ccccc2)[C@@H](C)CN([C@@H](C)CO)C(=O)c2cc(NC(=O)Cc3ccccc3)ccc2O1,1,-2,-15[16.7 µM],-42,0,-27
COCC(=O)N1CC2(CCN(Cc3ccccc3)CC2)c2c([nH]c3cc(OC)ccc23)[C@H]1CO,13*,-6,x,x,-2,7
Cc1nn(C)c(C)c1/C=N/NC(=O)CCn1cc([N+](=O)[O-])cn1,x,x,2,-5,72*,1
O=C(C[C@H]1C[C@@H]2c3cc(NC(=O)NC4CCCC4)ccc3O[C@@H]2[C@H](CO)O1)NCc1cccnc1,-2,1,x,-24,-8,8
CNC[C@H]1Oc2ccc(NC(=O)CCN3CCOCC3)cc2C(=O)N([C@@H](C)CO)C[C@H]1C,0,-4,8[16.7 µM],-23,5,23
C[C@H]1CN(C)C(=O)Cc2ccccc2O[C@H]1CN(C)C(=O)OC(C)(C)C,x,x,x,x,x,-4
O=C(Nc1cc(F)ccc1F)N1CC(=O)N2[C@H](C1)[C@H](c1ccc(-c3ccccc3)cc1)[C@@H]2CO,1,-2,x,-15,0,-14
COc1ccc(S(=O)(=O)N(C)C[C@H]2Oc3ccc(NC(=O)Nc4cccc5ccccc45)cc3CC(=O)N([C@H](C)CO)C[C@@H]2C)cc1,-3,-1,3[16.7 µM],x,-1,19
